hgDAF12 agonist = agonists of H. glycines DAF-12 nuclear receptor; HEK293 GAL4-hgDAF12 UAS-luciferase reporter, agonist luminescence; normalized to butyrate control; activation, % at 6.8 µM; 370,000 compounds, 1.8% hits;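 active = activation above a cutoff set at the mean of all screened compounds plus 3 SD, cut at about 10% in these data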;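 note: 0% = DMSO wells and 100% = sodium butyrate wells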
DAX1 inh-1 = NR0B1 (DAX1) inhibition. P51843. HEK293 Gal4-DAX1 luciferase reporter, luminescence. inhibition, % at 6.75 µM. 340,000 compounds, 0.99% hits. AID 504766;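 active = inhibition above the mean over all tested compounds plus 3 SD, cut at about 4.2% in these data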;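 note: 0% = DAX1-transfected cells with DMSO and 100% = empty-vector control cells with DMSO; inhibition shows as a rise in luminescence from relieved DAX1 repression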
Target sequence (P51843 207-470 limits assumed): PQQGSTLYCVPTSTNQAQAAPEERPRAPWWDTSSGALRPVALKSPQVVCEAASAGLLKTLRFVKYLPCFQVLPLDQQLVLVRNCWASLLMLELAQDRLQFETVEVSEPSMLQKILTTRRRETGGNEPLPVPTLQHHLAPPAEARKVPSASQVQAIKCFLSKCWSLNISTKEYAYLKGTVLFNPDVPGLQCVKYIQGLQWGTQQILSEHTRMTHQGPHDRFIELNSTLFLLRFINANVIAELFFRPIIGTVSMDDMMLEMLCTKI
ssDAF12 agonist = activators of S. stercoralis DAF-12 nuclear receptor; AID 652126; 370,000 compounds, 1% hits; activation, % at 6.8 µM; HEK293 ssDAF-12/GRIP1 lit1-tk-luc reporter, luminescence; % of 3 µM dafachronic acid response;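 active = activation above the mean over all tested compounds plus 3 SD, cut at about 0.9% in these data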;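 note: 0% = DMSO-only wells and 100% = 3 µM delta7-dafachronic acid wells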
DAX1 inh-2 = DAX1 (NR0B1) inhibition, primary screen; inhibition, % at 6.8 µM; HEK293T StAR-luciferase reporter, SF-1/DAX-1 repression relief; 370,000 compounds, 1.1% hits;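 active = inhibition above the mean over all tested compounds plus 3 SD, cut at about 3.6% in these data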;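 note: 0% = DAX-1 cells with DMSO and 100% = cells lacking DAX-1 with DMSO; higher inhibition means more luminescence from relief of DAX-1 repression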
hcDAF12 agonist = H. contortus DAF-12 activation, primary screen | 370,000 compounds, 1.4% hits | HEK293 hcDAF-12 lit1-tk-luc reporter, luminescence; 0% DMSO, 100% Δ7-dafachronic acid | activation, % at 6.8 µM;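 active = activation above the mean of all tested compounds plus 3 SD, cut at about 5.5% in these data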;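 note: 100% = response to 3 µM Δ7-dafachronic acid high control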
* hit, by the source's call; · = not tested or not shown. Only some compounds are listed: those with a hit (about 4.1% of all), similar ones and a draw of the others.

SMILES	hgDAF12 agonist	DAX1 inh-1	ssDAF12 agonist	DAX1 inh-2	hcDAF12 agonist
COc1ccc(NC(=S)NC(=O)C2CCCCC2)cc1	4	2	-1	3.8*	1
CCOc1ccc(/C=N/n2c(-c3n[nH]c4c3CCC4)n[nH]c2=S)cc1	7	·	-1	-1	-2
Cn1c(N)c(C(=O)COC(=O)CSc2ccccc2)c(=O)n(C)c1=O	1	8.5*	-1	0	-2
CCOC(=O)[C@]12CCC=C1N(Cc1ccccc1)C(=O)[C@H](CC(=O)N1CCSCC1)C2	-1	·	-1	0	2
COc1cc([N+](=O)[O-])ccc1NC(=O)COC(=O)c1n[nH]c2ccccc12	-1	-2	-1	0	6.3*
COc1ccc(N2CCN(CCCNC(=O)c3ccc(CS(=O)(=O)c4ccc(OC)cc4)o3)CC2)cc1	-1	-1	-1	-1	-1
CCOc1ccc(C(=O)Nc2ccc(C(F)(F)F)n(C)c2=O)cc1	-2	2	-2	0	-1
CC1OC(CC(=O)O)CC2=C1C(=O)c1c(O)cccc1C2=O (stereo unspecified)	-22	-7	-3	-6	-8
COCCNC(=O)/C(C#N)=C/c1ccc(C(=O)O)cc1	-1	5.0*	-1	0	-1
Cc1cc(C)cc(C(=O)NCCCc2ccccc2)c1	-3	1	-2	0	-3
COc1ccc(NC(=O)c2cc(C(C)C)on2)c(OC)c1	8	1	-1	3	6.4*
O=C(COC(=O)c1c(F)cccc1Cl)NC1CCCCC1	6	1	1.0*	2	2
Cc1ccc(CNC(=O)CN(C(=O)C2(C)CC(=O)N=C3C=CC=CN32)c2ccccc2F)cc1 (stereo unspecified)	1	0	-1	0	0
COc1ccc(CN2C/C(=C/c3ccccc3)N3C(=O)C[C@@H](c4ccc5ccccc5c4)N=C23)c(OC)c1	2	·	-2	-1	-3
O=C(NCc1ccncc1)c1cncc(Br)c1	-2	4.4*	-2	-1	1
Cc1ccc(C)c(OCCCC(=O)NC2CCCCC2)c1	2	2	-2	0	0
O=C(CCS(=O)(=O)c1ccccc1)N(CCCN1CCOCC1)c1nc2c(F)cccc2s1	2	-1	-1	1	1
Cc1nc2cc(NC(=O)c3ccc(Br)s3)ccc2s1	11*	-2	0	3	1
O=C(NCCCc1ccccc1)[C@H](Cc1ccccc1)NC1(C(=O)NCCc2c[nH]c3ccccc23)CCOCC1	0	·	-1	·	-1
CC(C)OC(=O)C1=CNCC(C)(C)c2c1[nH]c1cc(F)ccc21	2	·	0	·	3
O=C(COC(=O)c1cccc(-n2cnnn2)c1)c1ccc(F)cc1	5	-1	0	4	3
O=[N+]([O-])c1ccc(/C=C/c2ccc3cccc(O)c3n2)cc1	7	2	-1	0	2
Cc1ccccc1N=C1NC(=O)/C(=C/c2cccnc2)S1	1	0	1.9*	-1	4
COc1ccc(OCCN2C(=O)c3ccccc3C2=O)cc1	3	-1	-1	1	-1
Cc1occc1C(=O)Nc1cc(C(C)(C)C)on1	12*	2	0	4.2*	4
SMILES	hgDAF12 agonist	DAX1 inh-1	ssDAF12 agonist	DAX1 inh-2	hcDAF12 agonist
Cn1c(N)c(C(=O)/C=C/c2ccccc2)c(=O)[nH]c1=O	9	2	1.1*	1	3
CCOC(=O)c1c(-c2ccc(F)cc2)csc1/N=C/N(C)C	-1	-1	-2	0	0
S=C(Nc1ccccc1)Nc1cccc(Cl)c1Cl	2	6.1*	-1	-1	2
COc1ccc(CNc2nc3ccccc3n2C(C)C)c(O)c1	0	1	-1	0	-3
CCOC(=O)c1c(C)nc2sc3c(=O)n(-c4ccc(OC)cc4)cnc3c2c1-c1ccc(OC)cc1	4	0	-1	0	0
Nc1ccccc1-c1ccc(Cl)cc1	2	-1	-1	4.1*	1
C=CCn1c(N)cc(=O)nc1SCC(=O)Nc1ccc(C(=O)OCC)cc1	2	5.8*	0	0	-1
COc1ccccc1C(C)NC(=O)Cc1ccc(S(=O)(=O)N2CCOCC2)s1 (stereo unspecified)	-1	3	-1	1	0
CC(=O)Nc1ccc(Nc2cc(C)nc3c(-c4ccccc4)cnn23)cc1	-9	0	-2	-1	-4
CCc1ccc2c(c1)/C(=N/N(C)C(=S)NC)C(=O)N2	4	0	-1	2	6.4*
Cc1onc(-c2ccccc2)c1C(=O)Nc1nc2c(s1)C(=O)CC(C)(C)C2	1	-1	-1	-1	-3
COc1ccc(-c2cnc3c(c2)CCC3(C#N)C#N)cc1	-4	7.3*	-1	0	-1
O=C(c1cccs1)N1CCCc2ccccc21	0	-1	-2	0	0
COC(=O)N/N=C/c1ccc(-c2cccc(Cl)c2)o1	0	0	-1	1	-1
Cc1cccnc1NC(=O)CNC(=O)c1sc2ccccc2c1Cl	1	0	0	0	1
CCc1c(-c2ccccc2)nc2sc3c(c2c1N)CCCC3	2	2	0	1	1
Cc1ccc([N+](=O)[O-])cc1NC(=O)C1CCCC1	1	0	5.5*	1	-1
C=CCN(Cc1nc(-c2cc(OC)ccc2OC)oc1C)C1CCS(=O)(=O)C1 (stereo unspecified)	-3	1	-2	0	-2
COc1cccc(NS(=O)(=O)NC(=O)c2c[nH]c3ccccc23)c1	1	0	-1	0	0
O=C(Nc1nc(-c2ccccc2)c(C(=O)c2ccccc2)s1)c1ccc(S(=O)(=O)N2CCCCC2)cc1	2	-1	0	0	6.5*
COc1ccc(C(c2c[nH]c3ccccc23)c2c[nH]c3ccccc23)cc1O	5	3	2.8*	-1	5
O=C(O)c1ccc(N/N=C/c2cccc(C(F)(F)F)c2)cc1	10	4.7*	0	4.4*	5
O=C(Nc1ccc2c(c1)OCO2)c1cncc(Br)c1	11*	2	-1	1	1
O=C(O)c1cccc(Cn2c(Cl)c(/C=N/NC(=O)c3ccc(O)cc3)sc2=O)c1	-4	4.6*	-1	0	0
FC(F)Oc1ccc(NC(=S)N2CCc3ccccc32)cc1	6	0	1.4*	0	4

Source: PubChem BioAssay
